In PubChem BioAssay (NCI):
Several values for one entry are separate records, joined by “and”; a condition that tells them apart may be missing. Identical values can stand only once. This is part of a sample that, as a whole, favours compounds with a hit. Of some 83,000 tested, about 20% had one in any assay.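 96-well plates, one dose, 48 hours. Percent growth reported; active if below 10.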 Activity calls are given as the source filed them.

Key:
Experiment in all cases: NCI-60 one-dose screen, 48 h (100 = growth as untreated, 0 = no growth, -100 = all killed)
Details in all cases: 10 µM unless noted
[1] = tested on: NCI-H23 lung
[2] = tested on: NCI-H226 lung
[3] = tested on: NCI-H322M lung
[4] = tested on: HOP-62 NSCLC
[5] = tested on: NCI-H460 lung
[6] = tested on: HOP-92 NSCLC
[7] = tested on: NCI-H522 lung
[8] = tested on: 786-0 renal
[9] = tested on: COLO 205 colon
[10] = tested on: A549/ATCC NSCLC

Measured: growth

CCN(CC)CCC(CNc1c2ccc([N+](=O)[O-])cc2nc2cc(OC)c(OC)cc12)c1ccccc1 (stereo unspecified)
active: [1] -86.4% and -71.3% | [2] -65.3% and -61.1% | [3] -39.9% and -76.5% | [4] -9.52% and -86.4% | [5] 6.85% and -100% | [6] -42.2% | [7] -45% and -79.4% | [8] -74.2% and -91.6% | [9] -49.7% and -100%

O=[N+]([O-])c1ccc(/C=N\NC(=S)Nc2ccc(F)cc2)cc1
inactive: [1] 101% and 88.3% | [2] 105% and 91.1% | [3] 86.6% and 97.9% | [4] 105% and 94.6% | [5] 95.3% and 87% | [6] 107% and 75.7% | [7] 95% and 104% | [10] 82.1% and 90.9% | [8] 105% and 98.5% | [9] 104% and 103%

CC1CCCc2sc3nc(NNC(=O)c4cnccn4)n(-c4ccccc4)c(=O)c3c21 (stereo unspecified)
active: [2] -2.24% and -5.33% | [4] 4.44% and 1.42% | [5] 3.62% and -47.3% | [7] -10.4% and 6.49% | [10] 3.51% and 7.07% | [9] 4.98% and -2.77%
16.1% (inactive) and 6.45% (active): [8]
15.9% (inactive) and 6.48% (active): [3]
inactive: [1] 23.9% and 20.2% | [6] 44% and 42.3%

Cc1nn(-c2ccc(Cl)cc2)c2ncnc(N/N=C/c3ccccc3O)c12
33.3% (inactive) and 7.57% (active): [3]
active: [4] 7.93% and 9.97% | [5] 5.04% and 1.12% | [8] 8.99% and 6.59%
inactive: [1] 37% and 18.5% | [2] 52.8% and 27.9% | [6] 44.1% and 26.6% | [7] 23.3%
18.7% (inactive) and 4.16% (active): [9]

CCCCOc1cc(C(=O)NCCN(CC)CC)c2ccccc2n1
inactive: [1] 88.7% and 106% | [2] 94.5% and 105% | [3] 100% and 94.7% | [4] 99.4% and 102% | [5] 110% and 103% | [6] 45.8% and 51.7% | [7] 103% | [8] 90.6% and 99.9% | [9] 89.6% and 93.1%

COC(=O)c1nc(N)nc(C(=O)OC)c1C(=O)c1ccc(OC)cc1
inactive: [1] 98.5% and 58% | [2] 101% and 74.8% | [3] 105% and 88.1% | [4] 115% and 62.3% | [5] 121% and 55% | [6] 106% and 63.4% | [7] 100% and 55.7% | [10] 102% and 53.6% | [8] 124% and 72.4% | [9] 109% and 75.8%

N#CC(C#N)=C/C=C/c1cccc([N+](=O)[O-])c1
21.8% (inactive) and -24.7% (active): [2]
26.2% (inactive) and -22.1% (active): [8]
19.4% (inactive) and -19.3% (active): [1]
active: [4] -4.35% and -23.7% | [5] -7.92% and -72.3% | [7] -55.5% and -70.5% | [9] 1.24% and -26.8%
inactive: [3] 59.9% and 26.4% | [6] 23.3%
